Shown is part of a subset that was picked to be rich in hits.
ST2 inh – inhibitors of human ST2 (IL1RL1) binding to IL-33, primary screen, biochemical, AlphaLISA; inhibition, % for hits at 17 µM; 78,000 tested, 2.3% active; AlphaLISA ST2-Fc/biotin-IL-33 interaction, 1 h; in the data active = inhibition above about 30%
Target sequence (Q01638 whole entry, looked up): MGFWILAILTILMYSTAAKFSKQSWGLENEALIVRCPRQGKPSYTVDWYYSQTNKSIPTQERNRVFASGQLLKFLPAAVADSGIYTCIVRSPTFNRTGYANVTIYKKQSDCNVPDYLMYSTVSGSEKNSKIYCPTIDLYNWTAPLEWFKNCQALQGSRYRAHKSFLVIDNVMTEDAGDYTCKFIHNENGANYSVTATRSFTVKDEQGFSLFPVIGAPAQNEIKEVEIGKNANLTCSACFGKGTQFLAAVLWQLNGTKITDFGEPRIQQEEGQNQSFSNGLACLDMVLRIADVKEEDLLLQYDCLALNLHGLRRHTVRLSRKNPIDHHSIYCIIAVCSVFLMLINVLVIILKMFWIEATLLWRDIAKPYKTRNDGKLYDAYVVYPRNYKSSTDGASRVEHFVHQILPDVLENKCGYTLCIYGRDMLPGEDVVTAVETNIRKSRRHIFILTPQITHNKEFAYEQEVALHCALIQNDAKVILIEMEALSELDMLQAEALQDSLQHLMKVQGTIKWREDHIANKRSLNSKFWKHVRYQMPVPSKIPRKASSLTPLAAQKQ
* hit, by the source's call; i = inactive.

SMILES	ST2 inh
COc1ccc(-c2ncc(Cl)cn2)c2ccc(C)nc12	i
CC(C)(C)c1ccc(NC(=O)O[C@@H]2CO[C@H]3[C@@H]2OC[C@@H]3Nc2nccc(-c3ccccc3)n2)cc1	i
Cc1ccc(Cl)cc1NS(=O)(=O)c1ccc2[nH]c(=O)c(=O)[nH]c2c1	i
Cc1ccc(NC(=O)C2CCCCC2)cc1OCc1cc(=O)n2cccc(C)c2n1	i
CC(Nc1ccc(Cl)cc1N)c1ccccc1 (stereo not given)	57%*
CC(C)CN1CC(C(=O)NC2CCC(n3cnnc3)CC2)CC1=O (stereo not given)	i
COc1cc(/C=C2\SC(N)=NC2=O)cc(Br)c1O	i
CCC(CO)NS(=O)(=O)c1ccc([N+](=O)[O-])cc1 (stereo not given)	i
Cc1ccc(Cl)cc1NS(=O)(=O)c1cccc2c1C(=O)c1ccccc1C2=O	44%*
COc1ccc(Nc2cc(C)nc3c(C)c(C)ccc23)cc1OC	i
Cc1c(C)n(CC(O)CNC2CCCCC2)c2ccccc12 (stereo not given)	i
CCOc1cc(C=C2C(=O)OC(C)(C(C)(C)C)OC2=O)cc(I)c1O (stereo not given)	i
CCO/C=C1\c2cc([N+](=O)[O-])ccc2-c2c1cc([N+](=O)[O-])cc2[N+](=O)[O-]	54%*
O=C(Nc1cc2cccc([N+](=O)[O-])c2oc1=O)c1cccc(I)c1	i
CCOc1ccc(N=C2C(=O)N(CN3CCN(c4ccccc4)CC3)c3ccccc32)cc1	i
COc1ccc2oc(C(=O)c3ccccc3)c(N)c2c1	35%*
CCCOC(=O)CSC1=C(C#N)C(c2ccc(OCC)cc2)CC(=O)N1 (stereo not given)	i
CCN(CC)C(=O)C[C@@H]1CCNC[C@@H]1Cc1cc(-c2ccc(C(C)(C)C)cc2)on1	i
COc1ccc2cc3cc(C(=O)NCCCN4CCN(Cc5ccccc5)CC4)oc3nc2c1	i
COc1ccc(CNC(=O)[C@@H](C)C2CC[C@@]3(C)CC[C@H](NC(=O)c4cnccn4)[C@@H](C)[C@@H]3[C@H]2O)cc1 (stereo not given in full)	i
CC(=O)NC(=O)c1cc2cc(Br)ccc2oc1=Nc1cccc(C#N)c1	33%*
O=C(Nc1cc2cc(Cl)ccc2oc1=O)c1cccc([N+](=O)[O-])c1	i
N=C1S/C(=C/c2ccc(-c3ccccc3[N+](=O)[O-])o2)C(=O)N1c1nonc1N	i
O=[N+]([O-])c1cccc2c1NC(c1cccc(Cl)c1Cl)C1CC=CC21 (stereo not given)	39%*
O=C(NC[C@H]1O[C@@H](CC(=O)N2CCN(c3ccccc3)CC2)[C@H](O)[C@@H]1O)Nc1cccc(F)c1	i
SMILES	ST2 inh
CCOc1ccc2oc(-c3ccccc3)c(C(=O)O)c2c1	i
COc1cc(/C=C2/C(=O)NN(c3ccc(Cl)cc3)C2=O)cc([N+](=O)[O-])c1O	i
CC(C)C(=O)Nc1nc2cc(NC(=O)C3CCN(S(=O)(=O)N4CCCC4)CC3)ccc2s1	i
Nc1nonc1-c1noc(COc2ccc(Cl)cc2Br)n1	i
O=C1c2cccc3cccc(c23)C(=O)N1CCNCCO	i
COc1ccc(OC)c(/C=C2\SC(c3ccccc3)=NC2=O)c1	51%*
Cc1cc(C)cc(-n2c(CN3CCN(C(=O)NCc4cccc(F)c4)CC3)nc3cccnc32)c1	i
COC(=O)[C@@H]1CN(C(=O)c2cccc(F)c2)CCN1C(=O)c1cccnc1	i
CCSc1nc(-c2ccccc2)ccc1C#N	i
CC(=O)Nc1cc(C)c2c(=O)oc3ccccc3c2n1	i
COc1nc2ccccc2cc1CN1CCN2C(=O)CN(C)C(=O)C2C1 (stereo not given)	i
CCOC(=O)c1cnc2ccccc2c1Nc1cccc(C)c1	i
O=C(CSc1nnc2ccccn12)Nc1cc(C(F)(F)F)ccc1Cl	i
Cc1ccc(N2NC(=O)CC2=O)cc1Cl	i
O=C(N[C@H]1CCN2C(=O)[C@@H](Cc3c[nH]c4ccccc34)NC(=O)[C@H]12)c1ccccc1	79%*
O=C(c1cc(-c2ccc(Cl)cc2)on1)N1CCCc2ccccc21	i
COc1ccc(NC(=O)CCCn2nc(C)c([N+](=O)[O-])c2C)c(OC)c1	i
COc1ccc(CCCN=C(N)N)cc1Cl	i
COc1ccccc1C1C2=C(CC(C)(C)CC2=O)Nc2nc(SCc3cccnc3)[nH]c(=O)c21 (stereo not given)	i
O=C(c1ccc(N2CCC(NCC3OCCc4ccccc43)CC2)cc1)N1CCc2ccccc2C1 (stereo not given)	i
Cc1nc2ccccc2c(=O)[nH]1	i
Cc1oc(-c2ccc(Cl)cc2)nc1CSCC(=O)NC(C)C	i
CCOc1ccccc1Nc1cc(C)nc2ccc(OC)cc12	i
Cc1ccc(-n2nc3c(c2NC(=O)C2CC2)CSC3)cc1	i
CN1C[C@@H](NC(=O)CC(C)(C)CC(=O)O)C[C@H]1c1nc(-c2ccc(F)cc2)no1	30%*
O=C(CSc1nnc2c(n1)[nH]c1ccccc12)c1ccc(Cl)cc1	32%*
COc1cccc(C2C(C(=O)Nc3ccccn3)=C(C)Nc3nnnn32)c1OC (stereo not given)	i
CC(C)c1ccc(NC(=O)c2ccc(Cl)cc2[N+](=O)[O-])cc1	i
COc1ccc(/C=C2/SC(=O)N(CC(=O)Nc3cc(C)on3)C2=O)cc1OC	35%*
COc1ccc(-c2noc([C@@H]3C[C@@H](O)CN3Cc3cccc(C#N)c3)n2)cc1	58%*
